From PubChem BioAssay (EPA / NIEHS) come the findings set out here.

Details in all cases: mRNA level, 48 h; actives raise or lower the signal
Read-out in test [1]: Cytochrome P450 4A22 (Homo sapiens) (UniProt Q5TCH4)
The experiment in a line: LTEA_HepaRG_CYP4A22: Life Technologies and Expression Analysis (LTEA) Assay for Cytochrome P450 4A22 (CYP4A22) using HepaRG (AID 2283495). The procedure, abridged: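 Concentration-response (8 points, max 100 uM, 0.5% DMSO) in human HepaRG liver cells after 48 h exposure. CYP4A22 mRNA by TaqMan qRT-PCR with housekeeping-gene normalization.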

Read-out in test [2]: Cytochrome P450 7A1 (Homo sapiens) (UniProt P22680)
The experiment in a line: LTEA_HepaRG_CYP7A1: Life Technologies and Expression Analysis (LTEA) Assay for Cytochrome P450 7A1 (CYP7A1) using HepaRG (AID 2283496). The procedure, abridged: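 Using 0.5% DMSO as vehicle and baseline, chemicals were tested in duplicate over an 8-point range from 100 uM on HepaRG cells for 48 h; qRT-PCR signals were normalised to ACTB, GAPDH and POLR2A.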

Read-out in test [3]: Glutathione S-Transferase (GSTA2), GSTA2 (gene 2939)
Description: LTEA_HepaRG_GSTA2: Life Technologies and Expression Analysis (LTEA) Assay for Glutathione S-Transferase (GSTA2) using HepaRG (AID 2283497). The procedure, abridged:
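GSTA2 transcript levels came from Fluidigm TaqMan qRT-PCR normalized to three housekeeping genes, fitted in both directions against DMSO. HepaRG cultures received chemicals for 48 h in serum-free induction medium (0.5% DMSO), 8 half-log concentrations up to 100 uM, duplicate.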

Read-out in test [4]: Glutamate-cysteine ligase catalytic (GCLC), GCLC (gene 2729)
Description: LTEA_HepaRG_GCLC: Life Technologies and Expression Analysis (LTEA) Assay for Glutamate-cysteine ligase catalytic (GCLC) using HepaRG (AID 2283498). The essentials:
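Expression by TaqMan qRT-PCR, normalized to three housekeeping genes (ACTB, GAPDH, POLR2A), with up- or down-regulation fitted against DMSO. HepaRG cells dosed in duplicate for 48 h with 8 half-log concentrations up to 100 uM, vehicle 0.5% DMSO.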

Read-out in test [5]: growth arrest and DNA damage 45 (GADD45G), GADD45G (gene 10912)
The experiment in a line: LTEA_HepaRG_GADD45G: Life Technologies and Expression Analysis (LTEA) Assay for growth arrest and DNA damage 45 (GADD45G) using HepaRG (AID 2283499). The procedure, abridged: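 Concentration-response in HepaRG: 48 h dosing, 0.5% DMSO, highest level 100 uM. GADD45G expression by qRT-PCR, normalised to endogenous controls; bidirectional fit to DMSO.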

Read-out in test [6]: Glutamate-cysteine ligase regulatory (GCLM), GCLM (gene 2730)
Description: LTEA_HepaRG_GCLM: Life Technologies and Expression Analysis (LTEA) Assay for Glutamate-cysteine ligase regulatory (GCLM) using HepaRG (AID 2283500). The procedure, abridged: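 In this multiplexed HepaRG gene-expression assay, GCLM mRNA change after 48 h treatment (8 concentrations, max 100 uM) was scored against DMSO by bidirectional curve fitting.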

Read-out in test [7]: Glutathione S-transferase M3 (GSTM3), GSTM3 (gene 2947)
Description: LTEA_HepaRG_GSTM3: Life Technologies and Expression Analysis (LTEA) Assay for Glutathione S-transferase M3 (GSTM3) using HepaRG (AID 2283501). The essentials:
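Expression of GSTM3 is determined by qRT-PCR in human liver HepaRG cells treated 48 h with an 8-point half-log range from 100 uM in 0.5% DMSO.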

Read-out in test [8]: Heat shock 70 kDa protein 1 (HSPA1A), gene 3303
Description: LTEA_HepaRG_HSPA1A: Life Technologies and Expression Analysis (LTEA) Assay for Heat shock 70 kDa protein 1 (HSPA1A) using HepaRG (AID 2283502). The essentials: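 An oxidative-stress marker readout: HepaRG cells treated 48 h in duplicate with an eight-point series (highest 100 uM) had HSPA1A mRNA quantified by TaqMan qRT-PCR. Activity was fitted in both directions using 0.5% DMSO as baseline.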

Read-out in test [9]: 3-Hydroxy-3-Methylglutaryl-CoA Synthase 2 (HMGCS2), HMGCS2 (gene 3158)
Description: LTEA_HepaRG_HMGCS2: Life Technologies and Expression Analysis (LTEA) Assay for 3-Hydroxy-3-Methylglutaryl-CoA Synthase 2 (HMGCS2) using HepaRG (AID 2283504). The essentials:
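This steatosis marker was read as HMGCS2 mRNA change in HepaRG cells treated 48 h with up to 100 uM chemical. Normalisation used housekeeping genes; activity in either direction was fitted relative to 0.5% DMSO vehicle.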

Read-out in test [10]: Insulin Like Growth Factor 1 (IGF1), IGF1 (gene 3479)
Description: LTEA_HepaRG_IGF1: Life Technologies and Expression Analysis (LTEA) Assay for Insulin Like Growth Factor 1 (IGF1) using HepaRG (AID 2283506). The essentials: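 Endpoint: IGF1 mRNA change by qRT-PCR, housekeeping-normalized, fitted bidirectionally relative to 0.5% DMSO vehicle. Human HepaRG cells were treated 48 h in serum-free induction medium, eight half-log concentrations topping at 100 uM.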

Read-out in test [11]: Intercellular Adhesion Molecule 1 (ICAM1), ICAM1 (gene 3383)
The experiment in a line: LTEA_HepaRG_ICAM1: Life Technologies and Expression Analysis (LTEA) Assay for Intercellular Adhesion Molecule 1 (ICAM1) using HepaRG (AID 2283507). The essentials: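 Using the human liver line HepaRG, compounds are tested in duplicate over 48 h at concentrations up to 100 uM. Expression is determined by TaqMan qRT-PCR, normalized to endogenous controls, and analysed relative to 0.5% DMSO vehicle.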

Read-out in test [12]: Insulin-like growth factor-binding protein 1 (IGFBP1), IGFBP1 (gene 3484)
Description: LTEA_HepaRG_IGFBP1: Life Technologies and Expression Analysis (LTEA) Assay for Insulin-like growth factor-binding protein 1 (IGFBP1) using HepaRG (AID 2283508). The essentials: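 HepaRG, 48 h, 8 conc. (max 100 uM, half-log), duplicates, 0.5% DMSO. Readout: TaqMan qRT-PCR, ACTB/GAPDH/POLR2A normalisation. Fit: bidirectional vs DMSO.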

Read-out in test [13]: Interleukin 6 Receptor (IL6R), IL6R (gene 3570)
The experiment in a line: LTEA_HepaRG_IL6R: Life Technologies and Expression Analysis (LTEA) Assay for Interleukin 6 Receptor (IL6R) using HepaRG (AID 2283510).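 On AC50: differentiated human HepaRG liver cells in serum-free induction medium.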 The essentials: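 In this HepaRG screen, test chemicals act on cells for 48 h at up to 100 uM (eight half-log points, duplicate wells). IL6R expression is quantified by qRT-PCR after normalization to ACTB, GAPDH and POLR2A, with DMSO as baseline.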

Read-out in test [14]: Keratin 19 (KRT19), KRT19 (gene 3880)
Description: LTEA_HepaRG_KRT19: Life Technologies and Expression Analysis (LTEA) Assay for Keratin 19 (KRT19) using HepaRG (AID 2283512). The procedure, abridged:
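Readout is qRT-PCR of KRT19 mRNA, normalized to ACTB, GAPDH and POLR2A, from HepaRG cells treated 48 h with eight-point half-log dilutions topping at 100 uM. Activity in either direction is scored relative to 0.5% DMSO vehicle.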

Read-out in test [15]: JUN Transcription Factor, JUN (gene 3725)
Description: LTEA_HepaRG_JUN: Life Technologies and Expression Analysis (LTEA) Assay for JUN Transcription Factor using HepaRG (AID 2283513). The essentials:
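Gene-expression endpoint: JUN mRNA (qRT-PCR, normalized to three reference genes) in HepaRG cultures treated 48 h with chemicals, duplicate wells, 100 uM maximum with half-log dilutions; bidirectional fitting relative to 0.5% DMSO.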

Read-out in test [16]: Lipase C (LIPC), LIPC (gene 3990)
Description: LTEA_HepaRG_LIPC: Life Technologies and Expression Analysis (LTEA) Assay for Lipase C (LIPC) using HepaRG (AID 2283514). The procedure, abridged:
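LIPC expression was quantified by qRT-PCR against three housekeeping genes (ACTB, GAPDH, POLR2A). Differentiated human HepaRG cells received eight half-log doses (top 100 uM, 0.5% DMSO) in duplicate for 48 h; fitting bidirectional relative to DMSO.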

Read-out in test [17]: Interleukin 6 (IL6), IL6 (gene 3569)
Description: LTEA_HepaRG_IL6: Life Technologies and Expression Analysis (LTEA) Assay for Interleukin 6 (IL6) using HepaRG (AID 2283509). The procedure, abridged: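 Transcript levels, normalized to three housekeeping genes, were quantified by qRT-PCR after 48 h chemical treatment of HepaRG cells. Eight-point half-log series from 100 uM in 0.5% DMSO, duplicates. Fitted both directions against DMSO baseline.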

Read-out in test [18]: Potassium channel subfamily K member 1 (KCNK1), KCNK1 (gene 3775)
The experiment in a line: LTEA_HepaRG_KCNK1: Life Technologies and Expression Analysis (LTEA) Assay for Potassium channel subfamily K member 1 (KCNK1) using HepaRG (AID 2283511). The procedure, abridged:
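KCNK1 transcript measured by TaqMan qRT-PCR against three housekeeping genes, after HepaRG cells were treated 48 h with eight half-log concentrations (top 100 uM, 0.5% DMSO). Curves fitted bidirectionally relative to vehicle.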

Read-out in test [19]: Hypoxia-inducible factor 1-alpha (Homo sapiens) (UniProt Q16665)
Description: LTEA_HepaRG_HIF1A: Life Technologies and Expression Analysis (LTEA) Assay for Hypoxia-inducible factor 1 (HIF1A) Trancription factor using HepaRG (AID 2283503).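 Further: HIF1A transcript by TaqMan qRT-PCR normalized to ACTB GAPDH and POLR2A.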 The procedure, abridged:
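Gain- or loss-of-signal HIF1A mRNA changes are fitted against a DMSO baseline. HepaRG cultures receive eight concentrations, highest 100 uM, for 48 h in serum-free induction medium with 0.5% DMSO.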

Read-out in another test: HGF (gene 3082)
Description: LTEA_HepaRG_HGF: Life Technologies and Expression Analysis (LTEA) Assay for Hepatocyte Growth Facto (HGF) using HepaRG (AID 2283505). The procedure, abridged: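 Using HepaRG monolayers kept in 0.5% DMSO, chemicals were tested in duplicate over eight half-log concentrations from 100 uM for 48 h. Endpoint: HGF mRNA change relative to DMSO, normalized to ACTB/GAPDH/POLR2A.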

In general, AC50 refers to the concentration at which the activity in the assay is half-maximal.

Calls of active or inactive are those of the source. How the source made its calls: active means hit-call score of the fitted dose curve at least 0.9, where 1 is the maximum; inactive means score below 0.9.

Chain of Hypoxia-inducible factor 1-alpha (Homo sapiens) (Q16665 whole entry, looked up): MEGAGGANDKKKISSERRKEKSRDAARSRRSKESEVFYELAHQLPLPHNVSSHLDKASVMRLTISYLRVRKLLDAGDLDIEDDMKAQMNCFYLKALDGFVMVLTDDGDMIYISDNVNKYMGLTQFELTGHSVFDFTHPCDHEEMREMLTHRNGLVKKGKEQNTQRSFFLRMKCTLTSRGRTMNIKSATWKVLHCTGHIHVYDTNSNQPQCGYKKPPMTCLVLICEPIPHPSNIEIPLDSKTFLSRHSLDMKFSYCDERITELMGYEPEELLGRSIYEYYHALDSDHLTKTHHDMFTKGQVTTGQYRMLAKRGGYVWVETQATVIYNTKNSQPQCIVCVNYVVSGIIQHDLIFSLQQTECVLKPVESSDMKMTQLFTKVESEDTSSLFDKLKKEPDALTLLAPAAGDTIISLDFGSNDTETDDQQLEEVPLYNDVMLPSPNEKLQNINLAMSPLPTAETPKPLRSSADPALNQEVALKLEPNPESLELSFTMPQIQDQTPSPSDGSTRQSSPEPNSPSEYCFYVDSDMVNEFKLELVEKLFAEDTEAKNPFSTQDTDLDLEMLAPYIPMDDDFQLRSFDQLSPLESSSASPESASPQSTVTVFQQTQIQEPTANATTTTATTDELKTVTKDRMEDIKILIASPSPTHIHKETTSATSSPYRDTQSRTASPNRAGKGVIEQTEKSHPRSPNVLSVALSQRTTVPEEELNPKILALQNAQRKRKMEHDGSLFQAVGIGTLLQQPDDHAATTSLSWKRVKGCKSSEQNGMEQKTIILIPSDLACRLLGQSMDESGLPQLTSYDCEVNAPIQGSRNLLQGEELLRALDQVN

For `CN1C(=O)CC[C@H]1c1cccnc1`, the molecule was called inactive in [1], in test [2], in [3], in test [4], in test [5] and in [6]. For the same molecule, the molecule was classed as inactive in test [7], in test [8], in [9], in test [10], in test [11] and in [12]. In addition, the result in [13], in test [14], in test [15] and in test [16] was inactive.

As for `Clc1ccccc1C(c1ccccc1)(c1ccccc1)n1ccnc1`, the AC50 in test [1] is 15.7 µM (active); in test [2], 28.5 µM (active); in [3] it was 50 µM (active); in [4], 63 µM (active); in test [5], 28 µM (active); in test [6] it was 24.2 µM (active). Also, the AC50 in test [9] was 24.3 µM (active); in test [10] it was 15.8 µM (active); in test [11] it was 90.6 µM (active); in test [12] it was 16.7 µM (active); in test [17] it was 88.6 µM (active); in test [13] it was 93 µM (active). In addition, the AC50 in test [14] is 20.2 µM (active); in test [15], 66 µM (active); in test [16], 93.1 µM (active). Further, the molecule was called inactive in test [7], in test [8] and in test [18].

Take `O=CCCCC=O`: the result in [1], in test [2], in test [3], in [4], in test [5] and in test [7] was inactive. In addition, the result in test [8], in test [19], in test [9], in test [10], in test [11] and in test [12] was inactive. The call in [17], in [13], in [14], in [15] and in test [16] was inactive. In addition, the AC50 in test [6] is 0.236 µM (active).

Regarding `Cc1cc(F)ccc1-c1cc(N2CC[C@@H](O)[C@H]2CO)ncc1N(C)C(=O)C(C)(C)c1cc(C(F)(F)F)cc(C(F)(F)F)c1`, the AC50 was 16.4 µM (active) in test [1]; 20 µM (active) in [2]; 10.4 µM (active) in test [3]; 75.4 µM (active) in [4]; 20.1 µM (active) in test [5]; 46.7 µM (active) in [6]. The AC50 in test [8] is 70.1 µM (active); in [19] it was 74.6 µM (active); in test [9] it was 19.7 µM (active); in test [10], 17.3 µM (active); in test [11], 22.4 µM (active); in test [12], 70.5 µM (active). In addition, the AC50 was 48.6 µM (active) in [17], 74.8 µM (active) in test [15] and 18.6 µM (active) in test [16]. The result in test [13] and in test [14] was inactive.

Regarding `CN(C)C(=O)C1(N2CCCCC2)CCN(CC[C@@]2(c3ccc(Cl)c(Cl)c3)CN(C(=O)c3ccccc3)CCO2)CC1`, the result (in test [1]; with HGF (gene 3082); in test [13]; in test [14]; in test [16]) was inactive. Besides, the AC50 in test [2] is 25.2 µM (active); in [3], 22 µM (active); in test [4], 88.3 µM (active); in test [5] it was 37.8 µM (active); in test [6], 88.3 µM (active); in [8] it was 15.2 µM (active). Moreover, the AC50 is 33.1 µM (active) in test [19]; 68.6 µM (active) in test [9]; 90.9 µM (active) in test [10]; 47.2 µM (active) in test [11]; 21.6 µM (active) in [12]; 22.1 µM (active) in [17]. Also, the AC50 in test [15] was 31 µM (active).

In the case of `Cc1ccc(C(C)C)cc1`, the outcome in [1], in test [2], in test [3], in [4], in test [5] and in [6] was inactive. Also, the molecule was called inactive in test [7], in [8], in test [19], in [9], in test [10] and in [11]. Besides, the molecule was called inactive in test [12], in test [17], in test [13], in test [18], in test [14] and in test [15]. For the same molecule, the call in test [16] was inactive.
